Measurements taken from PubChem BioAssay (Tox21).
Where “and” joins values, the source holds several entries; their conditions need not be identical. Identical values can stand only once. Records with an inconclusive call do not appear. A call without a number means that no potency is given here. Some compounds were tested as several samples or in several runs, with calls that do not always agree. Calls of active or inactive are those of the source. Unless noted, calls follow the shape of the full dose curve.

Legend:
[1] = Nuclear factor erythroid 2-related factor 2/antioxidant responsive element (Nrf2/ARE) small molecule agonists: qHTS cell viability counter screen in human keratinocytes (AID 1919968; active = well fitted curve in the direction sought with a large enough effect in the repeat runs; an effect the other way counts as inactive or inconclusive; also: nearly all actives have a fitted effect of over 55% in size; also: potency is read from the fitted curve at half-maximal effect)
Procedure, shortened: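 KeratinoSens cells (HaCaT keratinocytes stably carrying an ARE-luciferase reporter) were seeded at 1,500 cells/well and rested 5 h at 37 C/5% CO2. They were then exposed to compounds in DMSO for 23 h. Viability was read by CellTiter-Fluor fluorescence after 1 h.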

[2] = target: Gonadotropin-releasing hormone receptor (Homo sapiens) (UniProt P30968); assay: Human gonadotropin-releasing hormone receptor (GnRHR) small molecule agonists, calcium flux assay in GnRHR-HEK293 cells (AID 1920063); also: nearly all actives have a fitted effect of over 35% in size
Procedure, shortened: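 HEK293 cells stably expressing human GnRHR were plated 18 h at 37 °C, loaded with calcium dye 1 h at 37 °C, then given compound in agonist mode; fluorescence (Ex/Em 480/540) read kinetically for 3 min at 1 s intervals.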

[3] = target: KiSS-1 receptor (Homo sapiens) (UniProt Q969F8); assay: Human kisspeptin (KISS1R) small molecule agonists, calcium flux assay in KISS1R-HEK293 cells (AID 1920064; active = well fitted curve in the direction sought with a large enough effect in the repeat runs; an effect the other way counts as inactive or inconclusive)
Procedure, shortened: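 HEK293 cells stably expressing human KISS1R were plated 18 h at 37 °C, loaded with calcium dye for 1 h at 37 °C, then given compound by pin tool. Fluorescence (Ex/Em 480/540) was read kinetically for 3 min.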

[4] = G protein-coupled receptor (GPCR) small molecule agonists, calcium flux assay: HEK293 wild type cell line counter screen (AID 1920065)
Procedure, shortened: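 Cells were plated and cultured 18 h at 37 C/5% CO2, then loaded with calcium dye for 1 h at 37 C. Compounds in DMSO were pin-transferred in agonist mode, and fluorescence (Ex/Em 480/540) was read kinetically for 3 min at 1 s intervals.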

[5] = p53 small molecule agonists, cell-based qHTS assay with human liver microsomes (AID 1963577);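 also: p53 response element beta-lactamase reporter cells with liver microsomes plus NADPH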
Procedure, shortened: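 HLM-supplemented p53RE-bla reporter assay: 16 h compound exposure at 37 C, microsomes and NADPH each 0.5 mg/mL final, read by fluorescence intensity.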

[6] = p53 small molecule agonists, cell-based qHTS assay with rat liver microsomes (AID 1963578)
Procedure, shortened: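 Quantitative HTS of the Tox21 10K library: p53RE-bla cells, rat liver microsomes plus NADPH at 0.5 mg/mL final each, 16 h at 37 C, beta-lactamase fluorescence detection.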

[7] = p53 small molecule agonists, cell-based qHTS assay with rat liver microsomes: qHTS cell viability counter screen (AID 1963580); also: nearly all actives have a fitted effect of over 45% in size
Procedure, shortened: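 Intracellular ATP, by CellTiter-Glo luminescence, defines viability. HCT-116 p53RE-bla cells, 4,000 per well, were compound-treated in the presence of rat liver microsomes and NADPH for 16 h at 37 C.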

[8] = p53 small molecule agonists, cell-based qHTS assay: qHTS cell viability counter screen (AID 1963581); also: nearly all actives have a fitted effect of over 45% in size; also: potency is read from the fitted curve at half-maximal effect
Procedure, shortened: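 p53RE-bla HCT-116 cells were exposed to compounds for 16 h at 37 C; after the beta-lactamase FRET read in the same wells, CellTiter-Glo was added and luminescence (intracellular ATP) read after 30 min at room temperature.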

[9] = p53 small molecule agonists, cell-based qHTS assay (AID 1963582; active = well fitted activation curve with a large enough effect in the signal ratio in the repeat runs, not every such curve was filed as active; the % refers to the signal ratio)
Procedure, shortened: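 p53RE-bla beta-lactamase reporter cells rested 5 h at 37 C/5% CO2, then received compounds in DMSO by pin transfer and were incubated 16 h at 37 C. LiveBLAzer B/G FRET substrate was loaded for 2 h at room temperature before fluorescence reading.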

[10] = target: Beta-2 adrenergic receptor (Homo sapiens) (UniProt P07550); assay: Adrenergic beta2 receptor (ADRB2) small molecule antagonists, cell-based qHTS assay (AID 1963592); also: series mostly up to about 92 µM; nearly all actives have a fitted effect of over 50% in size
Procedure, shortened: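 Cells (CHO, stable ADRB2 overexpression) incubated 18-20hr at 37C; compounds added from DMSO; agonist mix (1nM isoproterenol, 100uM IBMX, 25uM Ro-20-1724) added; 0.5hr RT; d2-cAMP and anti-cAMP-cryptate added; 1hr RT; 665/615 nm read.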

[11] = target: Beta-2 adrenergic receptor (Homo sapiens) (UniProt P07550); assay: Adrenergic beta2 receptor (ADRB2) small molecule agonists, cell-based qHTS assay (AID 1963593);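 also: CHO cells stably overexpressing human ADRB2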
Procedure, shortened: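 CHO cells stably over-expressing ADRB2 were plated overnight at 37C, then dosed with compounds plus a stimulation mix containing 100uM IBMX and 25uM Ro-20-1724 for 0.5hr at room temperature. cAMP was measured by HTRF competition, 1hr.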

[12] = target: D(2) dopamine receptor (Homo sapiens) (UniProt P14416); assay: Dopamine D2 receptor (DRD2) small molecule agonists, cell-based qHTS assay (AID 1963594); also: nearly all actives have a fitted effect of over 35% in size
Procedure, shortened: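 cAMP accumulation in DRD2-HEK293 cells measured by HTRF after 1 h detection; compounds added 10 min before NKH477 (200nM […]) forskolin-analogue stimulation, 30 min at room temperature, with Ro20-1724 present at 0.1 mM final.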

[13] = target: D(2) dopamine receptor (Homo sapiens) (UniProt P14416); assay: Dopamine D2 receptor (DRD2) small molecule antagonists, cell-based qHTS assay (AID 1963595; active = well fitted inhibition curve with a large enough effect in the signal ratio in the repeat runs, with a control signal flat; the % refers to the signal ratio)
Procedure, shortened: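 HTRF cAMP read-out at 665 and 620 nm emission (340 nm excitation). Antagonist mode: compounds were tested against 12 nM quinpirole in DRD2-HEK293 cells, with 200 nM NKH477 raising cAMP and 0.1 mM Ro20-1724 blocking its breakdown.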

[14] = p53 small molecule agonists, cell-based qHTS assay with human liver microsomes: qHTS cell viability counter screen (AID 1963579); also: nearly all actives have a fitted effect of over 45% in size
Procedure, shortened: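 Viability of p53RE-bla cells is measured as CellTiter-Glo luminescence following a 16 h, 37 C incubation with compound, liver microsomes from human donors and NADPH.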

[15] = target: 5-hydroxytryptamine receptor 2A (Homo sapiens) (UniProt P28223); assay: 5-hydroxytryptamine receptor 2A (HTR2A) small molecule agonists, cell-based qHTS assay (AID 1963587); also: nearly all actives have a fitted effect of over 30% in size
Procedure, shortened: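 Kinetic calcium-flux fluorescence (2 min, 1 sec intervals) after compound addition in agonist mode. HTR2A-CHO cells were cultured 18 h, then dye-loaded 1 h at 37 C.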

[16] = target: Muscarinic acetylcholine receptor M1 (Homo sapiens) (UniProt P11229); assay: Cholinergic receptor muscarinic 1 (CHRM1) small molecule antagonists, cell-based qHTS assay (AID 1963588); also: nearly all actives have a fitted effect of over 40% in size
Procedure, shortened: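 CHRM1-CHO calcium-flux assay, antagonist mode. Cells were seeded 18 h, dye-loaded 1 h at 37 C and given compound for 5 min at RT, then acetylcholine was added at 50nM. FDSS fluorescence was read 3 min; 15 concentrations, three runs.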

[17] = target: Muscarinic acetylcholine receptor M1 (Homo sapiens) (UniProt P11229); assay: Cholinergic receptor muscarinic 1 (CHRM1) small molecule agonists, cell-based qHTS assay (AID 1963589); also: nearly all actives have a fitted effect of over 35% in size
Procedure, shortened: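 CHO cells stably expressing human CHRM1, seeded 18 h at 37 C/5% CO2, dye-loaded 1 h at 37 C, then given compound in agonist mode; intracellular calcium fluorescence read kinetically at 1 s intervals. Fifteen concentrations, three independent runs.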

[18] = cAMP Responsive Elements (CRE) small molecule agonists, cell-based qHTS assay (AID 1963590)
Procedure, shortened: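 CRE-bla HEK 293T cells in DMEM with 10% dialyzed FBS, NEAA, pyruvate and 25 mM HEPES were plated 18 h at 37 C/5% CO2, then exposed to compounds in DMSO for 3 h before LiveBLAzer B/G FRET substrate addition.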

[19] = cAMP Responsive Elements (CRE) small molecule antagonists, cell-based qHTS assay (AID 1963591; active = well fitted inhibition curve with a large enough effect in the signal ratio in the repeat runs, not every such curve was filed as active; the % refers to the signal ratio)
Procedure, shortened: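 CRE-bla HEK293T cells were plated 18 h at 37 °C/5% CO2, pinned with compound in DMSO, then stimulated with NKH477 at 0.25 uM final for 3 h. LiveBLAzer B/G FRET substrate was added and plates incubated 2 h at room temperature.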

[20] = target: 5-hydroxytryptamine receptor 2A (Homo sapiens) (UniProt P28223); assay: 5-hydroxytryptamine receptor 2A (HTR2A) small molecule antagonists, cell-based qHTS assay (AID 1963586); also: nearly all actives have a fitted effect of over 45% in size; also: potency is read from the fitted curve at half-maximal effect
Procedure, shortened: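 Antagonist-mode intracellular calcium assay: DOI (4 nM) added after 5 min compound pre-incubation at room temperature to dye-loaded HTR2A-CHO cells. Fluorescence followed for 3 min, sampled every second.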

Chain of D(2) dopamine receptor (Homo sapiens) (P14416 whole entry, looked up): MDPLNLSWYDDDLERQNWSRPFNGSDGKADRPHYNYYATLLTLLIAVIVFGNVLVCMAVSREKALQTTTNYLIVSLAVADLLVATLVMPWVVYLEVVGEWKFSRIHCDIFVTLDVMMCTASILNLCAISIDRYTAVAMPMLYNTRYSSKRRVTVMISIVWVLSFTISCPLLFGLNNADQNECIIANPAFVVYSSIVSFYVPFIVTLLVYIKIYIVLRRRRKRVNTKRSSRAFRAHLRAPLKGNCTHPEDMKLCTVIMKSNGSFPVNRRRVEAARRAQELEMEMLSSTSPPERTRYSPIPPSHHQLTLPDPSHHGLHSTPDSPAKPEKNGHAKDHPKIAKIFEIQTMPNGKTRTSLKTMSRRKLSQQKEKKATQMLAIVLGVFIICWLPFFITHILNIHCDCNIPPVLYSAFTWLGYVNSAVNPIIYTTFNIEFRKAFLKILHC
Chain of Beta-2 adrenergic receptor (Homo sapiens) (P07550 whole entry, looked up): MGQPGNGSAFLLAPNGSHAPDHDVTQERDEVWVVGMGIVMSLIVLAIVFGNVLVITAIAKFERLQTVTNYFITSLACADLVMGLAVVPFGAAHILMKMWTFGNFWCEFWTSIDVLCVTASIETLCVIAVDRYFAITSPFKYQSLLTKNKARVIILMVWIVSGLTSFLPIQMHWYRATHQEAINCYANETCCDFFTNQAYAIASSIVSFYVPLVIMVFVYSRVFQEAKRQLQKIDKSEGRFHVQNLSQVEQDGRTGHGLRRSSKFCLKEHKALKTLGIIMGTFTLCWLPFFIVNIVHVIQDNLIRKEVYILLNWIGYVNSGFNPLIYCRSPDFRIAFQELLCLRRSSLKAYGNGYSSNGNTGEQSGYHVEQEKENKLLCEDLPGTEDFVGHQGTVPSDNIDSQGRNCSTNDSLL
Chain of Gonadotropin-releasing hormone receptor (Homo sapiens) (P30968 whole entry, looked up): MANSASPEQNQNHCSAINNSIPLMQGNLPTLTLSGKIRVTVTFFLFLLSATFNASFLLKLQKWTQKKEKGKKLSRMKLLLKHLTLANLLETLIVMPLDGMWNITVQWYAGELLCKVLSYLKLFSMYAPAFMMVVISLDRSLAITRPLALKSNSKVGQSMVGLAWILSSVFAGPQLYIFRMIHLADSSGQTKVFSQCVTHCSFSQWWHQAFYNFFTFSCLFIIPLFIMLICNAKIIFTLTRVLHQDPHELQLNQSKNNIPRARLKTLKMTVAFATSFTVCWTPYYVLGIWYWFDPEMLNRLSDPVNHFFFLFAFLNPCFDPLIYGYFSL
Chain of KiSS-1 receptor (Homo sapiens) (Q969F8 whole entry, looked up): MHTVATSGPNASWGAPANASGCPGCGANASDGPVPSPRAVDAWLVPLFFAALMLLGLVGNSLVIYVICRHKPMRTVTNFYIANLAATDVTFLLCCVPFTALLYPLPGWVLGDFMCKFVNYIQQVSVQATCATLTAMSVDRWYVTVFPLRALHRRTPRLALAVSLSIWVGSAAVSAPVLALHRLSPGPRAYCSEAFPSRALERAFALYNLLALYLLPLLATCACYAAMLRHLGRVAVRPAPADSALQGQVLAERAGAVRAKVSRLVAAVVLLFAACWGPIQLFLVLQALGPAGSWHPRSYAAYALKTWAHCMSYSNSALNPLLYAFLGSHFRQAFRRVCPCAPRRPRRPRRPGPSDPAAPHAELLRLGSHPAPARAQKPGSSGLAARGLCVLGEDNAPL
Chain of 5-hydroxytryptamine receptor 2A (Homo sapiens) (P28223 whole entry, looked up): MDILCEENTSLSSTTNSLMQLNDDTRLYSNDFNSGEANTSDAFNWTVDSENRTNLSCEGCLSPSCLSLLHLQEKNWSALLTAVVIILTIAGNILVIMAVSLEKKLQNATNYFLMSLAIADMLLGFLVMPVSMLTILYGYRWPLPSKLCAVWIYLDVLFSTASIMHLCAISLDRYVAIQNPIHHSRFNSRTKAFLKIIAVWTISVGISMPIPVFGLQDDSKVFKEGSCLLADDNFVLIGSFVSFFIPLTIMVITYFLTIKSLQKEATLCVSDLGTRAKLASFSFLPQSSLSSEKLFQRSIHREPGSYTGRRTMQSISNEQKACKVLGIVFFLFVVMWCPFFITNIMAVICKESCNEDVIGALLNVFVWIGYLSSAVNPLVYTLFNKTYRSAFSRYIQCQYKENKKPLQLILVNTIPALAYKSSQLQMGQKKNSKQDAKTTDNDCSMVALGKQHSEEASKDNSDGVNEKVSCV
Chain of Muscarinic acetylcholine receptor M1 (Homo sapiens) (P11229 whole entry, looked up): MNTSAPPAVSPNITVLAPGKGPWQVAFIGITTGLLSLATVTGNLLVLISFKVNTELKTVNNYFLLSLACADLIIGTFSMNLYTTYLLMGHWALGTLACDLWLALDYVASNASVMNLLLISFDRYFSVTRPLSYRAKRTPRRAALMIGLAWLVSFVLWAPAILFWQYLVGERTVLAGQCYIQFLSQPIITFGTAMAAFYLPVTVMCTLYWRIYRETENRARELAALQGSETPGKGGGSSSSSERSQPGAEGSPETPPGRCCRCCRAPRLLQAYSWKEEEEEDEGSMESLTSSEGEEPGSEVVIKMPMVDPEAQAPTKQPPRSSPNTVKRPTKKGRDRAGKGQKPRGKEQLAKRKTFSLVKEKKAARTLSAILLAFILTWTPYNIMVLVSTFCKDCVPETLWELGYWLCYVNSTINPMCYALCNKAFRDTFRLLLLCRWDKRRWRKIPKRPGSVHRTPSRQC

SMILES | Potency [1] | Potency [2] | Potency [3] | Potency [4] | Potency [5] | Potency [6] | Potency [7] | Potency [8] | Potency [9] | Potency [10] | Potency [11] | Potency [12] | Potency [13] | Potency [14] | Potency [15] | Potency [16] | Potency [17] | Potency [18] | Potency [19] | Potency [20]
O=C(c1ccc(OCCN2CCCCC2)cc1)c1c(-c2ccc(O)cc2)sc2cc(O)ccc12 | 34.4 µM (active) and 30.6 µM (active) | inactive | inactive | inactive | inactive | inactive | inactive | 36.4 µM (active) and inactive | inactive | inactive | inactive | inactive | inactive | – | – | – | – | – | – | –
CN1CCOCC1 | inactive | inactive | inactive | inactive | inactive | inactive | inactive | inactive | – | inactive | inactive | inactive | inactive | inactive | inactive | inactive | inactive | inactive | inactive | –
Cn1c(=O)c2c(ncn2C)n(C)c1=O | inactive | inactive | inactive | inactive | inactive | inactive | inactive | inactive | inactive | inactive | – | inactive | inactive | inactive | – | – | – | inactive | inactive | –
O=C(Oc1ccccc1)c1ccc(O)cc1 | inactive | inactive | inactive | inactive | inactive | inactive | inactive | inactive | inactive | inactive | – | inactive | inactive | – | inactive | inactive | inactive | inactive | inactive | 26.7 µM (active) and 13.3 µM (active)
CCOC(=O)[C@H](CCc1ccccc1)N[C@@H](C)C(=O)N1Cc2ccccc2C[C@H]1C(=O)O | inactive | inactive | inactive | inactive | inactive | inactive | inactive | inactive | – | inactive | inactive | inactive | inactive | inactive | – | – | – | inactive | inactive | –
O=CC1CC=CCC1 (stereo not given) | inactive | inactive | inactive | inactive | inactive | inactive | inactive | inactive | inactive | inactive | – | inactive | inactive | – | inactive | inactive | inactive | inactive | inactive | inactive
O=C(O)CNc1ccccc1 | inactive | inactive | inactive | inactive | inactive | inactive | inactive | – | inactive | inactive | inactive | inactive | inactive | inactive | inactive | inactive | inactive | inactive | inactive | inactive
O=c1n(CCCN2CCN(c3cccc(Cl)c3)CC2)nc2ccccn12 | inactive | inactive | inactive | inactive | inactive | inactive | inactive | inactive | inactive | inactive | – | inactive | – | inactive | – | – | – | inactive | inactive | –
